Screening data as filed in PubChem BioAssay.
This is a sample that favours compounds with a hit; in the whole collection about 0.65% have one here.
RN4220 kill = S. aureus RN4220 growth inhibition. OD600, 16 h. inhibition, % (no concentration beside the values). hit rate 0.33% among 330,000. AID 1259311; in the data active means inhibition above about 85%;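 further: plate controls were untreated cells for no effect and reference antibiotic for full effect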
BJeLR viability = BJeLR cell viability loss. BJeLR (HRASV12) viability, CellTiter-Glo ATP luminescence, 48 h. inhibition, % (no concentration beside the values). hit rate 0.17% among 300,000. AID 1554; in the data active means inhibition above about 50%
ugtP null kill = compounds lethal to S. aureus RN4220 ugtP deletion mutant; OD600 growth, 16 h; growth inhibition, % (concentration not given with the values); hit rate 0.54% among 330,000; AID 1259309; in the data active means growth inhibition above about 68%;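 further: plate controls were untreated wells for no effect and antibiotic for full effect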
Starred values were filed as active, the others as inactive; · = no result given; ! = a repeat was not active.

SMILES | RN4220 kill | BJeLR viability | ugtP null kill
CC(C)(C)c1nnc(NN=Cc2cc(Br)ccc2O)n(N)c1=O | 18 | · | -8
Cc1ccccc1CN1CCN(CC2CC3C=CC2C3)CC1 (stereo not given) | 6 | 3 | -1
COc1cc(C(=O)/C=C/c2cccnc2)c([N+](=O)[O-])cc1OC | · | 55* | ·
COc1ccc(N2CCSC2C(=O)NN)cc1 (stereo not given) | 2 | -6 | 4
c1ccc(-c2nnsc2-c2ccccc2)cc1 | 8 | -3 | 12
O=C(Cn1ncc2c(=O)oc3ccccc3c21)N(Cc1ccco1)C1CCCCC1 | -12 | 9 | -4
CSc1nnc(-c2ccccc2)o1 | 6 | -1 | 11
Cc1cccnc1Nc1nc(-c2ccccn2)cs1 | 98* | 53* | 99*
CCC(=O)C1CCCN(C(=O)CCc2nnc(-c3ccc4c(c3)OCO4)o2)C1 (stereo not given) | -5 | 4 | -3
N#Cc1c(-c2ccncc2)c2c([nH]c1=O)-c1ccccc1OC2 | · | 1 | ·
O=C(c1ccc2nsnc2c1)N1CCN(c2ccc([N+](=O)[O-])cc2)CC1 | 5 | -21 | 16
CCNC(=S)N1CCN(CCN=CC2=C(O)CC(c3ccco3)CC2=O)CC1 (stereo not given) | -5 | 0 | 0
CCCCCCSc1nsc(NC(=O)CC(C)C)n1 | 3 | -2 | 0
CC(C)c1nnc(NC(=O)c2c(O)c3cccc4c3n(c2=O)CCC4)s1 | 46 | -6 | -5
Cc1ccc(S(=O)(=O)N2C(c3ccc(Cl)cc3)CC=C(C(=O)O)C2c2ccc(F)cc2)cc1 (stereo not given) | 19 | · | 93*
Nc1nc(-c2c[nH]c3ccccc23)cs1 | 3 | -3 | -12
O=C(NC(=S)Nc1ccccc1N1CCCCC1)c1ccc(F)cc1Cl | -13 | -16 | 91*
Cc1ccsc1C1C(C#N)=C(N)N(N(C)C)C2=C1C(=O)CCC2 (stereo not given) | 1 | -12 | 1
CCCCCCC(=O)O | 3 | · | 6
Cc1ccc(CNC(=O)Nc2ccc3c(c2)N(C)C(=O)CS3)cc1 | 0 | 8 | 1
O=C(Nc1cccc(C(F)(F)F)c1)c1cccnc1N1CCN(CCO)CC1 | 7 | 13 | -13
COc1cc(C=NNS(=O)(=O)c2ccc(C)cc2)ccc1OCc1cccc(C(=O)O)c1 | 10 | · | -4
CC1(C)CC[C@]2(C(=O)O)CC[C@]3(C)C(=CCC4[C@@]5(C)CCC(O)C(C)(C)C5CC[C@]43C)C2C1 (stereo not given in full) | 81 | · | 91*!
CCC(=O)N1CCN(c2cc3c(cc2F)c(=O)c(C(=O)O)cn3CC)CC1 | 44 | -11 | 47
CC(C)C1O/C(=N/C(=O)Nc2ccc(Cl)c(Cl)c2)NC1=O (stereo not given) | 100* | -5 | 100*
SMILES | RN4220 kill | BJeLR viability | ugtP null kill
COc1ccc2nc(NC(=O)Nc3ccccc3)sc2c1 | 1 | -3 | -25
COc1cccc(C=NNc2ncnc(Cl)c2N)c1O | 26 | · | 29
Cc1noc(C)c1S(=O)(=O)N1Cc2ccccc2CC1C(=O)N(C)C (stereo not given) | -2 | -1 | 0
Cc1ccc2c(c1)COc1c3ccc(C(=O)N4CCCCC4)cc3nn1-2 | 12 | 23 | 17
Cn1c(SCC(=O)NN=C/C=C/c2ccccc2[N+](=O)[O-])nc2ccccc21 | 9 | · | 10
CN(C)CCCn1c(SCC(=O)Nc2nc(-c3cccc(Br)c3)cs2)nc2ccccc2c1=O | 101* | 34 | 100*
O=C(c1ccccc1F)n1c2c(c3ccccc31)CCCC2 | -12 | 12 | 93*
COc1ccc(N2C(=O)/C(=C/c3ccc(C)o3)C(=O)NC2=S)cc1 | 3 | 51* | 4
O=C1NC(=S)/C(=C\c2ccc(-c3ccccc3Cl)o2)S1 | 97* | 3 | 95*
CC1=CC(=NOS(=O)(=O)c2ccccc2)C(C(C)C)=CC1=O | 6 | · | 6
CCCCCCCCCCn1ccc(=N)cc1 | 100* | 4 | 101*
CN(C)c1ccc(/C=C/c2ccc3c4ccccc4ccc3[n+]2-c2ccccc2)cc1 | 98* | · | 98*
CCOC(=O)/C=C1\CN(Cc2ccc(OC)cc2)S(=O)(=O)c2ccccc21 | · | 3 | ·
COc1cc(C=NO)ccc1Oc1cnccn1 | 1 | · | 1
CCc1c(C)c(C#N)c2nc3ccccc3n2c1Cl | · | 129* | ·
CC1CCCN(c2c([N+](=O)[O-])c(=O)oc3ccccc23)C1 (stereo not given) | 0 | 1 | 1
CCN(CC)S(=O)(=O)c1ccc(Cl)c(NC(=O)COC(=O)c2cc(-c3ccccc3Cl)nc3ccccc23)c1 | 1 | 0 | 8
Cc1nc2cc(F)ccc2n1C1CCN(C(=O)c2c(F)cccc2F)CC1 | 2 | 7 | -1
CC(=O)Nc1ccc(C(=O)COC(=O)CN2C(=O)NC3(CCCCC3C)C2=O)cc1 (stereo not given) | 0 | · | -7
CCOc1c2ccc(C(=O)NC3CCCc4ccccc43)cc2nn1C (stereo not given) | 17 | 13 | 6
COC(=O)C1=C(c2cccc(OC)c2OC)C[C@@H]2CC[C@H]1N2C(=O)NC(C)C | · | 2 | ·
Cc1ccccc1-n1c(SCC(=O)NC(N)=O)nc2sc(-c3ccccc3)cc2c1=O | 96* | -6 | 99*
Cc1nn(CC(=O)NC2C(=O)N3C(C(=O)O)=C(CSc4nnnn4C)CSC23)cc1Br (stereo not given) | 100* | 1 | 99*
Cc1ccc(NCC(=O)c2ccccc2)cc1Cl | 2 | 15 | -1
CCn1cc(C(=O)O)c(=O)c2cc(F)c(N3CCN(S(=O)(=O)c4ccc(NC(=O)OC)cc4)CC3)cc21 | 97* | -6 | 100*
SMILES | RN4220 kill | BJeLR viability | ugtP null kill
CCc1nc(N)nc(N)c1-c1ccc(Cl)cc1 | 6 | 62* | 15
O=C(NC1CCCCC1)c1sc(=S)n2c1[nH]c(=O)c1ccccc12 | 100* | 0 | 100*
Cc1nnsc1C(=O)NN=Cc1ccc2ccccc2c1O | -1 | · | 63
CCOC(=O)c1ccc(NC(=O)N2CC3CC(C2)c2cccc(=O)n2C3)cc1 (stereo not given) | -1 | -11 | 2
COc1ccc(C=NNC(=O)c2ccccc2)cc1COc1ccc(F)cc1 | -1 | · | -6
CN(C)c1ccc(C(=S)N2CCNCC2)cc1 | 4 | 1 | 1
O=S1(=O)C=C(Sc2nc3ccccc3s2)c2ccccc21 | 54 | 56* | 91*
CCOc1ccccc1NC(=O)Nc1ccc2c(c1)OCO2 | 1 | -2 | -3
Cc1ccc(NC2=C(NC(=O)c3ccccc3)C(=O)c3ccccc3C2=O)cc1Cl | 86* | 2 | 88*
NS(=O)(=O)c1ccccc1NC(=S)Nc1ccccc1S(N)(=O)=O | 4 | -3 | 8
O=C(NC(=S)Nc1ccc(S(=O)(=O)N2CCCCC2)cc1)c1ccc(Cl)cc1 | -10 | 4 | 91*
CN(C)C1C(=O)C(C(N)=O)=C(O)C2(O)C(=O)C3=C(O)c4c(O)cccc4C(C)(O)C3C(O)C12 (stereo not given) | 100* | 3 | 100*
N#Cc1nc(Cc2ccccc2)oc1N1CCCC1 | 0 | 3 | 3
Cc1cc(OCC(=O)NNC(=O)c2ccncc2)cc(C)c1Cl | 2 | · | -1
COc1cccc(C(=O)Nc2nnc(-c3ccc(F)cc3)o2)c1 | 42 | 3 | 23
CCc1ccccc1N1C(=O)c2cccc3c(N4CCOCC4)c([N+](=O)[O-])cc(c23)C1=O | 11 | -8 | -15
